Screen size: about 60,000 compounds; about 210 (0.35%) were called active. The sample holds actives, similar compounds and a random draw of the others, so the mix is not that of the screen. Values without a mark were called inactive.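 The calls were made as follows: active = inhibition above the screen-wide mean inhibition plus 3 SD (cut at about 18% in these data); inactive = the rest.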

Rho-associated protein kinase 2 (Homo sapiens), sequence (O75116 whole entry, looked up): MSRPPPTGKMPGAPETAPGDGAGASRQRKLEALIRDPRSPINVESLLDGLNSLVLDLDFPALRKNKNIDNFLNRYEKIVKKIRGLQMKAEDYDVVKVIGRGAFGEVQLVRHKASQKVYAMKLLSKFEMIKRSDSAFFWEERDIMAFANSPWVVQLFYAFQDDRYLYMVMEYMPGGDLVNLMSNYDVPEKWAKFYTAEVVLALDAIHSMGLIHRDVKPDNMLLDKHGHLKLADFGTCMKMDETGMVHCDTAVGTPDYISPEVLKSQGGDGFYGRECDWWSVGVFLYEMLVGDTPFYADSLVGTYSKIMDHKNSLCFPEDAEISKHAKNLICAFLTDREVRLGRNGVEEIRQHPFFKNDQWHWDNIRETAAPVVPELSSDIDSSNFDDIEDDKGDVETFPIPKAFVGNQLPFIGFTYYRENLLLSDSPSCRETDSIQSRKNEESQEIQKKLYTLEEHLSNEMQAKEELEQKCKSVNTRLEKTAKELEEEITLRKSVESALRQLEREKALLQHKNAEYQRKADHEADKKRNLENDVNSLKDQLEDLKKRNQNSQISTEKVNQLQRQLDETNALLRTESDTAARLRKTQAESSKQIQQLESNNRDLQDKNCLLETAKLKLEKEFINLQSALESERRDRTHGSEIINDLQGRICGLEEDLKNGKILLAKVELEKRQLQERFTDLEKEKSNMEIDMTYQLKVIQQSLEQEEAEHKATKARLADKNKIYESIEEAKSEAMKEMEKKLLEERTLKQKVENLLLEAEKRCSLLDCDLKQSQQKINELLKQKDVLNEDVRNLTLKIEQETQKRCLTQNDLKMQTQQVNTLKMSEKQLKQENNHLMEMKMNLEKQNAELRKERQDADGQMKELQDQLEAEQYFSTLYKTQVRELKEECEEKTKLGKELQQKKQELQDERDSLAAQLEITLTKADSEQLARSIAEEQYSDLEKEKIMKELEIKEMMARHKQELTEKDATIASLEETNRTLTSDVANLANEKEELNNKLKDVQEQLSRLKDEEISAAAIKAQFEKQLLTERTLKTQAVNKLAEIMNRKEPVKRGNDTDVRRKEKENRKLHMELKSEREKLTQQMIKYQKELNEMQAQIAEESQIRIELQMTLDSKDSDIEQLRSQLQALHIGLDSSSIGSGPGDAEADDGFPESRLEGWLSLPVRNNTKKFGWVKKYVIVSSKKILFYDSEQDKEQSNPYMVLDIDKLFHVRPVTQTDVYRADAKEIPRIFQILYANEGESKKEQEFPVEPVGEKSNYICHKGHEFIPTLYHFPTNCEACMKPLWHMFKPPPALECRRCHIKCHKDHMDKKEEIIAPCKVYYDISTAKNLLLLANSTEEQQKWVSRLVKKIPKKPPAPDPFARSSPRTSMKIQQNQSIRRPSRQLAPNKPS

This assay has as its target Rho-associated protein kinase 2 (Homo sapiens) (UniProt O75116). Kind of assay: ROCK2 enzymatic activity blockers – biochemical, high-throughput, luminescence, primary screen (AID 604).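 Also: plate controls were DMSO wells for no effect and Y-27632 control wells after no-enzyme background subtraction for full effect.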 The following applies: purified ROCK2, Kinase-Glo ATP depletion luminescence; at 6 µM; active compounds read high. (In general: In Kinase-Glo more light means more ATP remaining.)
For `CCCOc1ccc(N2CC(C(=O)Nc3ccccn3)CC2=O)cc1` (centres undefined), the inhibition – broadly, the relative decrease from the control value, in per cent – is 2.5%.

As for `CCOc1ccc2[nH]c(=O)c(CN(CCCO)C(C)=O)cc2c1`, the inhibition is -4.4%.

Turning to `CCCn1cc(SCC(N)=O)c2ccccc21`, the inhibition is 4.9%.

With `COc1ccc(Cc2nnc(NS(=O)(=O)Cc3ccccc3)s2)cc1`, the inhibition was -0.2%.

For `CC(=O)c1ccc(NC(=O)N[C@@H](Cc2ccccc2)C(=O)O)cc1`, the inhibition was -0.8%.

For the molecule `O=C(c1ccco1)N1CCN(C(=O)C2CC(c3ccc(F)cc3)=NO2)CC1` (centres undefined), the inhibition is 1.1%.

Turning to `CCc1nnc(NC(=O)CCC(=O)O)s1`, the inhibition is -4.5%.

In the case of `Cc1ccc(N2CCN(S(=O)(=O)N(C)C)CC2)cc1Cl`, the inhibition is 8.1%.

Consider `CCOc1ccc(CCNC(=O)C(CC)n2nc(C)n3c(cc4sccc43)c2=O)cc1OCC` (centres undefined), for which the inhibition was -3.8%.

For the molecule `CC(C)OC(=O)C(C#N)c1nc2ccccc2nc1N1CCN(Cc2ccc3c(c2)OCO3)CC1` (centres undefined), the inhibition was 3.1%.

For the molecule `Cc1cn(C2C=CC(CO)O2)c(=O)[nH]c1=O` (centres undefined), the inhibition was 6.1%.

`CC1CCC(NS(=O)(=O)c2ccc3c(c2)n(C)c(=O)c(=O)n3C)CC1` (centres undefined): the inhibition is 3.2%.

Take `CCCCC(=O)Nc1ccc2c(c1)OCCO2`: the inhibition is -1.9%.

Regarding `COc1ccc(OC)c(NC(=O)CN2CCN(C(=O)c3ccco3)CC2)c1`, the inhibition was 0.1%.

With `O=C(CC1Oc2ccccc2NC1=O)NCCCN1CCN(Cc2ccccc2)CC1` (centres undefined), the inhibition is 0.1%.

For the molecule `COc1ccc(C2CC(c3ccc(C)cc3)Nc3nc(N)nn32)cc1` (centres undefined), the inhibition was -2.6%.

In the case of `O=C1CC(N2CCN(C(c3ccccc3)c3ccccc3)CC2)C(=O)N1` (centres undefined), the inhibition was 5.5%.

In the case of `CCc1ccc2oc(-c3ccc(N)cc3)nc2c1`, the inhibition is 4.1%.

For `O=C(C1=C(O)C(=O)N(c2ncccn2)C1c1cccs1)c1ccco1` (centres undefined), the inhibition is -11.1%.

`Cc1ccsc1-c1nc(CSCC(=O)NCCN2CCCC2)c(C)o1`: the inhibition was -0.8%.

Regarding `COc1ccc(C(=O)Nc2c(N)nc(SCC(=O)N3CCC(C)CC3)[nH]c2=O)cc1OC`, the inhibition is 1.5%.

As to `Cc1cc(N=CC2=C(O)CCCC2=O)no1`, the inhibition was 4.3%.

Regarding `O=C(Nn1cnc2ccccc2c1=O)c1ccc(F)cc1Cl`, the inhibition was 4.2%.

Take `CCc1c(C)nc(N2CCN(Cc3ccccc3)CC2)[nH]c1=O`: the inhibition is -0.6%.

`O=C(/C(=N\O)n1cncn1)c1ccc(Br)cc1Br`: the inhibition is -2.8%.

Regarding `CCOC(=O)CSc1nnc(-c2cccc(Br)c2)o1`, the inhibition was 2.1%.

On to `CC1(C)CC(=O)C=C(NC2CC(C)(C)NC(C)(C)C2)C1`, for which the inhibition was 5.7%.

In the case of `Cc1cc(=O)[nH]c(SCC(=O)N2c3ccccc3CC2C)n1` (centres undefined), the inhibition is -3.6%.

With `COCCN1C(=O)c2oc3c(C)cc(C)cc3c(=O)c2C1c1cccc(O)c1` (centres undefined), the inhibition was -3%.

For `CCOc1ccccc1NC(=O)CCc1ccc(C)o1`, the inhibition is 0.9%.

Regarding `COc1ccc(N=Cc2c(O)[nH]c3ccccc23)cc1OC`, the inhibition is 36.8% (active).

Regarding `Cc1nn(-c2ccccc2)c(C)c1C(=O)OCC(=O)NC(=O)NC1CCCCC1`, the inhibition is 1.4%.

As for `CCOC(=O)C1=C(C)NC(C)=C(C(=O)OCC)C1c1ccccn1`, the inhibition is -6.7%.

As for `N#CCCN1CCN(S(=O)(=O)c2ccc(S(=O)(=O)NC3CC3)cc2)CC1`, the inhibition is 1.7%.

For the molecule `Cc1nnc(NC2=NCCCCC2)o1`, the inhibition was -0.7%.

On to `Cc1cc(C)nc(SCc2ccccc2C#N)n1`, for which the inhibition was 6%.

Consider `CSc1ccc(S(=O)(=O)NCc2ccc(Cl)cc2)cc1`, for which the inhibition was 5.4%.

Take `C(=C\c1ccccc1)/CSc1nnc(-c2cccnc2)n1Cc1ccco1`: the inhibition is 5%.

As to `COc1ccccc1CNC(=O)Cn1cc2c(n1)CCCC2`, the inhibition is 2.7%.

Take `CCOC(=O)CC1=CC(=O)Nc2ccccc2N1`: the inhibition is 7.2%.

Take `O=c1[nH]c(=O)n(Cc2ccco2)c2c1C(C(F)(F)F)(C(F)(F)F)N=C(c1ccco1)N2`: the inhibition is 5%.

In the case of `CC1(C)C2CCC1(C)C(OC(=O)CCn1ccnc1)C2` (centres undefined), the inhibition was 6.6%.

Take `CCN1CCN(Cc2nc3c(c(=O)n(C)c(=O)n3C)n2CC(=O)c2ccccc2)CC1`: the inhibition is -1.1%.

On to `Cc1ccccc1-c1nc(CS(=O)(=O)CC(=O)N2CCc3ccccc3C2)c(C)o1`, for which the inhibition is -0.8%.

As for `Cc1nonc1OCCn1nnnc1N`, the inhibition is 4%.

Consider `COc1ccc(CCNC(=O)CCCCn2c(=O)[nH]c3ccccc3c2=O)cc1OC`, for which the inhibition was 4.9%.

As for `CCOc1cc(S(=O)(=O)NCc2ccc3c(c2)OCO3)ccc1F`, the inhibition is 0.8%.

In the case of `Cc1c(C(=O)N2CC(C)OC(C)C2)sc2nc(-c3ccccc3)cn12` (centres undefined), the inhibition was 8.6%.

`CCn1nc(NC(=O)c2ccco2)c2cc3ccc(C)cc3nc21`: the inhibition is -4.9%.

With `CCN(CC(=O)NCc1cccs1)c1nnnn1-c1ccccc1`, the inhibition was -4.6%.

Take `O=C(OCC(=O)N1CCCC1)c1ccco1`: the inhibition was 3.5%.

Regarding `O=C1c2oc3ccccc3c(=O)c2C(c2cccc(O)c2)N1c1ccccn1` (centres undefined), the inhibition is 1%.

Take `COc1cccc(N2CCN(C(=O)C3CCCN(S(=O)(=O)c4cnc[nH]4)C3)CC2)c1` (centres undefined): the inhibition was 3.3%.

For the molecule `CC1=C(C(=O)OCc2ccccc2)C(c2ccco2)n2ncnc2N1` (centres undefined), the inhibition was -9.2%.

With `CCOc1ncccc1C(=O)OCc1cn2cc(Cl)ccc2n1`, the inhibition is 12.7%.

On to `Cc1noc(C)c1C(=O)Nc1ccccn1`, for which the inhibition was 8.1%.

Take `CC(C)OCCCNc1nc2c(c(=O)n(Cc3ccccc3F)c(=O)n2C)n1C`: the inhibition is -0.3%.

As to `COC(=O)C(C)n1cnc2c(nnn2-c2cccc(Cl)c2)c1=O` (centres undefined), the inhibition is 7.7%.

On to `O=C(CC1Nc2ccccc2NC1=O)Nc1ccccc1` (centres undefined), for which the inhibition is 3%.

Take `Cc1cccc2cc(CN(Cc3nnnn3Cc3ccccc3)C3CCCC3)c(=O)[nH]c12`: the inhibition is -0.6%.

On to `Cc1nn(-c2ccccc2)c2[nH]c(C(F)(F)F)cc(=O)c12`, for which the inhibition was -0.3%.

Take `Fc1ccc(Cn2nnnc2C(c2cccs2)N2CCCCCC2)cc1` (centres undefined): the inhibition was 4.1%.

With `COc1cc2c(cc1OC)C(c1ccncc1)CC(=O)N2` (centres undefined), the inhibition is 9.6%.

In the case of `CN(C)/C=C1\C=C(c2ccccc2)OC1=O`, the inhibition is 0.1%.

In the case of `Nn1c(SCC(=O)NC(=O)NC2CCCC2)nnc1-c1ccccc1F`, the inhibition was 12.5%.

With `O=C(C(NS(=O)(=O)c1cccc2nsnc12)c1ccccc1)N1CCN(c2ccccn2)CC1` (centres undefined), the inhibition is 6.9%.

As for `O=C(O)CCSc1nnc(-c2ccccc2)n1-c1ccccc1`, the inhibition is 2.5%.

In the case of `CCOC(=O)CSc1nnc(NC(=O)c2cccc(S(=O)(=O)N3CCCC3)c2)s1`, the inhibition is -2.8%.

On to `Fc1cnc(N2CCOCC2)nc1NCc1ccccc1`, for which the inhibition is -0.4%.

With `Cc1ccc(C2c3c(oc4ccc(C)cc4c3=O)C(=O)N2CCCN2CCOCC2)cc1` (centres undefined), the inhibition is -2.1%.

Take `COc1ccc(CNC(=O)c2cc3c(=O)n4ccccc4nc3n(CC3CCCO3)c2=N)cc1` (centres undefined): the inhibition was 5.4%.

`Cc1nc(-c2ccc(NC(=O)c3cccs3)cc2)cs1`: the inhibition was -25%.

In the case of `CC(C)=C(NC(=O)c1ccco1)C(=O)NCCc1nc2ccccc2[nH]1`, the inhibition was 1.2%.

As to `CN1C(=O)CC(N2CCN(c3ccccn3)CC2)C1=O` (centres undefined), the inhibition is 0.7%.

For `C=CCn1c(C)cc(C(=O)CN2C(=O)c3ccccc3C2=O)c1C`, the inhibition was 2.5%.

For `CCCC(=O)Nc1ccc(Cl)c(NC(=O)c2ccc(Br)o2)c1`, the inhibition is -0.6%.

Consider `Cc1cccc(Cn2c(N3CCN(c4ccccc4)CC3)nc3c2c(=O)n(C)c(=O)n3C)c1`, for which the inhibition is 5.3%.

Consider `COc1ccc(-c2[nH]nc3c2C(c2ccncc2)C(C#N)=C(N)O3)cc1` (centres undefined), for which the inhibition is -0.8%.

With `O=C(NCc1cccnc1)c1ccc(CS(=O)(=O)c2ccc(Br)cc2)o1`, the inhibition is 1.6%.

Take `CCOC(=O)N1CCN(Cc2nc3c(c(=O)n(C)c(=O)n3C)n2Cc2ccccc2)CC1`: the inhibition is 2.4%.

Regarding `CCOC(=O)C1(c2ccccc2)NC(c2ccc(N(C)C)cc2)C2C(=O)N(C)C(=O)C21` (centres undefined), the inhibition is 5.3%.

As for `CCOC(=O)N1CCC(NC(=O)Cn2cc3c(n2)CCCCC3)CC1`, the inhibition was 9%.

On to `CCn1c(CSc2ncccn2)nnc1SCC(=O)N1c2ccccc2CC1C` (centres undefined), for which the inhibition was 1.2%.

Consider `Cc1nn(Cc2ccc(Cl)c(Cl)c2)c(C)c1NC(=O)c1cc(C2CC2)on1`, for which the inhibition is -8.2%.

`CCCCC(=O)N1CC2(C)CN(C(=O)CCCC)CC(C)(C1)C2=O`: the inhibition is 3.9%.

In the case of `Cc1noc(COc2ccccc2OCC(O)CNC(C)(C)C)n1` (centres undefined), the inhibition is 1.2%.

As to `CCC1(C)N(O)C(C)(C)C(c2ccc(OC)cc2)=[N+]1[O-]` (centres undefined), the inhibition was 2.5%.

In the case of `C=CCn1c(=S)[nH]c2nc3c(cc2c1=O)COC(C)(C)C3`, the inhibition is 8%.

Regarding `CCCC(=O)Nc1ccc2c(c1)nc1n2CCSC1`, the inhibition is -0.6%.

In the case of `O=C(c1cc(-c2ccccc2O)on1)N1CCCC1`, the inhibition is -1.5%.

For the molecule `CN1CCN(CC(O)COCc2ccc3c(c2)OCO3)CC1` (centres undefined), the inhibition is 5.7%.

With `CCC(Sc1nncn1C)C(=O)Nc1nnc(-c2ccc(Cl)cc2)s1` (centres undefined), the inhibition is 3.6%.

With `CCOC(=O)C1CCN(C(=O)C2CCN(S(=O)(=O)CC)CC2)CC1`, the inhibition was -1.2%.

In the case of `CCC(C)(NC(=O)c1ccccn1)C(=O)NC1CCCCC1` (centres undefined), the inhibition was -0.8%.

For the molecule `Cc1noc(C)c1COC(=O)Cn1c(C)nc2ccccc21`, the inhibition was 5.1%.

As to `CN1C(=O)c2ccc(NC(=O)c3c(F)c(F)c(F)c(F)c3F)cc2C1=O`, the inhibition was 9.3%.

With `CCCCC(=O)Nc1ccc2c(c1)C(=O)NC2=O`, the inhibition was 23.1% (active).

Consider `COc1cc(=O)[nH]c(=O)n1C(=O)Cc1ccccc1`, for which the inhibition is -0.6%.

`COC(=O)c1[nH]c2ccccc2c1NS(=O)(=O)c1ccc(OC)cc1OC`: the inhibition was 5.9%.

For `COc1ccc(OC)c(N=Cc2c(O)[nH]c3ccccc23)c1`, the inhibition is 12.3%.

In the case of `CCCCCCn1c(CN2CCCCC2)nc2c1c(=O)n(C)c(=O)n2C`, the inhibition was -1.3%.

For `C#CCN1CC(C)/C(=N/O)CC1C` (centres undefined), the inhibition is 3.7%.

For `O=C1CC(c2ccccc2)CC(O)=C1C=NCCN1CCOCC1` (centres undefined), the inhibition is 3.3%.

For `O=C(NCCCN1CCN(Cc2ccccc2)CC1)C1CCN(S(=O)(=O)N2CCCC2)CC1`, the inhibition is 2.6%.

For `O=c1c(F)cn(C2CCCO2)c(=O)n1Cc1ccccc1Cl` (centres undefined), the inhibition is -7.2%.

As to `COc1cc(NS(=O)(=O)c2ccccc2)ccc1-n1nc(C)cc1C`, the inhibition is 10.8%.

On to `CCCOC(=O)c1cc2ccccc2oc1=O`, for which the inhibition was 0.3%.

As to `Cc1ccc(N(CC(O)CN2CCCC2)S(=O)(=O)c2ccccc2)cc1` (centres undefined), the inhibition was 1.4%.

Turning to `CCSc1ncnc2c(C#N)c3n(c12)CCCCC3`, the inhibition was 3%.

Consider `CS(=O)(=O)c1ccc2nc(NC(=O)C3CCCCC3)sc2c1`, for which the inhibition is 6.5%.

Regarding `COc1ccc(OC)c2sc(NC(=O)C3COc4ccccc4O3)nc12` (centres undefined), the inhibition was -3.1%.

In the case of `N#CCCn1cnc2ccccc21`, the inhibition was 0.3%.

On to `CCCC(=O)N1CCc2[nH]c3ccccc3c2C1`, for which the inhibition was 14.9%.

On to `CCOC(=O)Cc1csc(NC(=O)CN(C)S(=O)(=O)c2ccc3c(c2)CCC(=O)N3)n1`, for which the inhibition is 2.4%.

The record behind these values is PubChem BioAssay AID604 (The Scripps Research Institute Molecular Screening Center, 2007).
